Bioassay records: PubChem, National Center for Advancing Translational Sciences (NCATS)
Only some compounds are listed: those with a hit (about 12% of all), similar ones and a draw of the others.
JMJD2A Tudor inh – blocks the human JMJD2A Tudor domain. AlphaScreen JMJD2A-Tudor / H3K4me3 peptide binding. Potency, µM (titrated, usually from 114 µM), most hits filed as inhibitors. actives 4.4% (n = 390,000). O75164. AID 504339; further: nearly all actives have a fitted effect of over 50% in size
Sfp PPTase inh – Sfp phosphopantetheinyl transferase inhibition; Biochemical Sfp PPTase activity, qHTS; Potency, µM, most hits filed as inhibitors; actives 3.5% (n = 310,000);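 further: the enzyme is Sfp with the accession as filed and its product quenches rhodamine fluorescence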
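Buffer: 50 mM Hepes-Na pH 7.6, 10 mM MgCl2, 0.01% Nonidet P-40, 0.01% BSA. Enzyme 15 nM, pre-exposed to compound 15 min; substrates then added and fluorescence change tracked over 30 min.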
G9a inh – inhibitors of human histone lysine methyltransferase G9a; Q96KQ7; G9a H3K9 monomethylation, AlphaScreen, 2 h; Potency, µM (titrated, usually from 102 µM), hits mostly inhibitors; actives 8.8% (n = 350,000); AID 504332; further: nearly all actives have a fitted effect of over 75% in size
Target sequence (Q96KQ7 913-1193 limits assumed): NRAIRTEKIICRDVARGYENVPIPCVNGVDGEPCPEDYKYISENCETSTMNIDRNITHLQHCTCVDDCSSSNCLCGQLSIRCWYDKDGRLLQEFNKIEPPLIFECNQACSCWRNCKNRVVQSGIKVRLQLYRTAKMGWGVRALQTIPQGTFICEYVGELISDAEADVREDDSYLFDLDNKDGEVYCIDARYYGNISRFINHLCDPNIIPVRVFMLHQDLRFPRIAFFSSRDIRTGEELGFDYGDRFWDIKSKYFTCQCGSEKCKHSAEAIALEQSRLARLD
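Compounds were preincubated with 20 nM G9a for 15 min, after which biotinylated H3K9 peptide (500 nM) and SAM (20 uM) started a 2 h room-temperature reaction. Monomethylated product was quantified by antibody-based AlphaScreen chemiluminescence.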
HP1b chromo inh – HP1-beta chromodomain-methylated histone interaction inhibition; AlphaScreen HP1-beta / biotin-H3K9me3 peptide binding; AID 540317; Potency, µM (titrated, usually from 114 µM), actives largely listed as inhibitors; actives 0.56% (n = 390,000); P83916; further: nearly all actives have a fitted effect of over 70% in size
Target sequence (P83916 whole entry, looked up): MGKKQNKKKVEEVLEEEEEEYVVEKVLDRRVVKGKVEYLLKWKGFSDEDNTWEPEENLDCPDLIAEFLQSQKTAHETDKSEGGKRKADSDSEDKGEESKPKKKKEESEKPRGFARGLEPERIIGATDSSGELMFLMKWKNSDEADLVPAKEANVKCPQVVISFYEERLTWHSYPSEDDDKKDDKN
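Compound inhibition of the preformed complex between 50 nM HP1-beta and 50 nM biotinylated H3K9me3 peptide was read by AlphaScreen. Buffer was PBS pH 7.4 with 0.01% Tween-20. Incubations ran 30 min at room temperature, with 10 ug/mL donor/acceptor beads.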
L3MBTL1 block – inhibitors of human L3MBTL1. Q9Y468. AlphaScreen L3MBTL1–H3K9me1 peptide binding. Potency, µM (highest dose often 57.1 µM), hits mostly inhibitors. actives 0.66% (n = 230,000); further: nearly all actives have a fitted effect of over 60% in size
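AlphaScreen proximity signal between nickel-chelate acceptor and streptavidin donor beads (final 10 ug/mL) reports binding of 50 nM L3MBTL1 to 75 nM biotin-H3 K9me1 peptide; complex incubated with compounds 30 min at room temperature; cefsulodin titration as control.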
BAZ2B block – inhibitors of human BAZ2B bromodomain | Q9UIF8 | AlphaScreen BAZ2B-H3K14Ac peptide displacement | Potency, µM (titrated, usually from 114 µM), usual class: inhibitors | actives 4.4% (n = 360,000) | AID 504333; further: nearly all actives have a fitted effect of over 60% in size
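Complex of BAZ2B and biotin-H3K14Ac (50 nM apiece) forms over 30 min at RT, then faces library compounds up to 110 uM for another 30 min; AlphaScreen beads added, 20 min dark incubation, luminescence read.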
A number is an active result; 0 = inactive; ? = inconclusive; - = no result shown; ! = not active in a repeat; [ ] = remark or other dose. The call rests on the fitted dose curve; in most records, active means well fitted curve in the direction sought with a large enough effect; inconclusive means small, poorly fitted or top-dose-only effect, or another doubt; inactive means no such curve, though single readings can be large; an effect the other way counts as inactive or inconclusive.

SMILES	JMJD2A Tudor inh	Sfp PPTase inh	G9a inh	HP1b chromo inh	L3MBTL1 block	BAZ2B block
COc1ccc(NC(=O)COc2coc(CN3CCc4ccccc4C3)cc2=O)cc1	0	-	0[0.501 µM]	0	0	0
O=C(NCCC[N+]1=CC=N[C@H]1c1ccccc1)N1CCCc2nc(-c3ccc(Br)cc3)ccc21	-	0	-	-	-	-
O=C(NCCc1cccs1)c1ccc(Cn2c(SCc3ccc(F)cc3)nc3cccnc32)cc1	0	-	0	0	-	0
CCOC(=O)c1cc(-c2ccccc2)n(CCCC(=O)Nc2cc(C)ccc2OC)c1C	?	-	0	0	-	0
COC(=O)NNC(=O)c1ccc(Cl)cc1Cl	0	0	0	0	0	0
Cn1c(SCc2cc(=O)n3cc(Br)ccc3n2)nnc1C1COc2ccccc2O1 (configuration not stated)	50µM	0	0	0	0	?
Cc1ccc(NC(=O)Cn2c(O)c(N=NC(N)=S)c3ccccc32)cc1	0	0	0	0	-	0
CCOC(=O)c1sc2ccccc2c1OC(=O)c1ccc(C)cc1	0	0	0	0	0	0
O=C(Cn1c(=O)n(-c2ccccc2)c(=O)c2c3c(sc21)CCCC3)Nc1cccc(F)c1	0	-	0	0	-	0
CCCCn1c2ccccc2c2nnc(SCC(=O)NC3=NN=C(c4ccccc4)CS3)nc21	-	0	28µM	-	0	0
CSc1ccc(C(=O)C2CCCN(C(=O)c3nn(C)c(=O)c4ccccc34)C2)cc1 (configuration not stated)	0	0	28µM	?	0	0
COc1ccc(OC)c(CCNC(=O)c2cnn(-c3ccccc3)c2-n2cccc2)c1	?	-	0	0	-	0
C=C(C(C)=O)C(O)c1ccc2ccccc2c1 (configuration not stated)	-	0	-	-	-	-
CCN(CC)C(=O)Oc1ccc2c(c1)O/C(=C\c1ccco1)C2=O	?	?	25.1µM	0	-	39.8µM
O=C(c1ccco1)N(Cc1ccc(Cl)cc1)Cc1ccco1	0	0	32µM	0	-	?
CCN(Cc1ccccc1)C(=O)C1CCN(S(=O)(=O)c2ccc3c(c2)OCCO3)CC1	0	0	0	0	-	0
CN(C)c1ccc(S(=O)(=O)NCC(=O)OCC(=O)Nc2cccc(Cl)c2)cc1[N+](=O)[O-]	?	0	56.2µM	0	0	?
CCCN(CCC(=O)Nc1cc(OC)cc(OC)c1)CC1CC1	0	?	44.7µM	0	0	?
COc1ccc(NC(=O)CCc2ccccc2)cc1NC(=O)c1ccco1	0	0	0	0	-	0
Cc1cc(N2CCC(C(=O)Nc3ccc(F)cc3C)CC2)n2nc(C)c(-c3ccc(Cl)cc3)c2n1	0	-	0	0	-	0
C=CCn1c(/N=C/c2ccc(OC)cc2)nc2ccccc21	0	0	0	0	-	0
Cc1sc(N)c(C(=O)c2ccccc2Cl)c1C	?	0	0[12.7 µM]	?	0	45µM
COc1ccc(C(=O)NC(=S)NNC(=O)c2ccc(C)cc2)cc1	?	-	-	0	-	-
Cc1c(C(=O)Nc2cccc(C#N)c2)sc2nc3n(c(=O)c12)CCCCC3	0	-	?	0	-	50.1µM
CCc1ccc(NC(=O)CCNC(=O)Cn2cnc3ccccc3c2=O)cc1	50.1µM!	0	0	0	-	0
SMILES	JMJD2A Tudor inh	Sfp PPTase inh	G9a inh	HP1b chromo inh	L3MBTL1 block	BAZ2B block
c1ccc(-c2cncn2-c2ccccc2)cc1	?	-	0[2.33 µM]	0	0	50.1µM
CCOc1c(C)cc(-c2ncccc2O)cc1C	89.1µM!	0	0	0	0	0
Cc1cc2oc3c(c(=O)c2cc1C)C(c1ccc(C(C)C)cc1)N(c1nc(C)c(C)s1)C3=O (configuration not stated)	0	-	0	0	-	0
O=S(=O)(Nc1cccc2cccnc12)c1ccc(Br)s1	?	0	-	-	-	-
COC(=O)c1c(-c2cccs2)csc1NC(=O)c1ccc(C)cc1	0	-	?	0	-	?
O=C(O)c1cccc(-c2noc(-c3ccccc3F)n2)c1	0	-	0[12.7 µM]	-	-	-
Cc1cc(NC(=O)CN2CCN(c3ncccn3)CC2)no1	20µM	0	8.9µM	?	0	56µM
COc1cccc(-c2nccc(NCc3cccs3)n2)c1	-	79µM	0[0.501 µM]	-	-	-
CC(C)c1ccc(Nc2c(-c3ccc(N(C)C)cc3)nc3cnccn23)cc1	?	-	0	0	-	0
O=C(Nc1ccccc1)C1CCCN1S(=O)(=O)c1cccs1 (configuration not stated)	0	-	?	0	0	0
N.N.O=C(O)C1(C(=O)O)CCC1.[Pt]	-	0	0.63µM	-	-	-
Cc1ccc(CNC(=O)C2CCC(=O)N(CC3CCCCC3)C2)o1 (configuration not stated)	0	0	45µM	0	-	0
COc1ccc(NCc2nnc3n2CCCCC3)c(OC)c1	0	-	0	0	-	0
Cc1cccc(Nc2nc(N)nc(CN3CCN(c4ccc(F)cc4)CC3)n2)c1	56.2µM	0	44.7µM	0	0	0
NC(=O)c1c(NC(=O)CSc2nnc(Cc3ccccc3)n2Cc2ccco2)sc2c1CCC2	?	0	40µM	0	0	0
COc1cccc(-c2nn(C)c3sc(C(=O)N4CCN(c5cccc(C(F)(F)F)c5)CC4)cc23)c1	0	-	0	0	-	-
C=CC(=O)N1C/C(=C/c2ccc(F)cc2)C(=O)/C(=C\c2ccc(F)cc2)C1	17.8µM	-	-	?	-	-
Cc1nc(CC(=O)Nc2cc(Cl)ccc2C)cs1	0	-	0	0	-	0
C=CCNc1nnc(-c2cccc3ccccc23)o1	11µM	-	-	-	-	-
COc1cc(NC(=O)c2cnc(N)s2)cc(C(=O)Nc2cccc(C(F)(F)F)c2)c1	31.6µM	0	?	0	-	20µM
O=C(N/N=C/c1cc(Cl)ccc1O)c1ccc(Br)cc1	25.1µM	0	0	0	0	?
Cc1cc(OCC(=O)N2CCCC2)cc(C)c1Cl	0	0	1.26µM	0	-	0
CCc1ccccc1NC(=O)Nc1nnc(N(CC)c2ccccc2)s1	0	-	0	0	-	0
CCCn1c(=O)c2sccc2n2c(CCCC(=O)N3CCN(c4ccc(OC)cc4)CC3)nnc12	0	-	?	0	-	?
